Test results published in PubChem BioAssay (NCATS).
Records with an inconclusive call do not appear. Where a call stands in place of a potency, no number is given. Activity calls are given as the source filed them. Unless noted, calls come from the whole dose curve; as a rule, active = well fitted curve in the direction sought with a large enough effect; inconclusive = small, poorly fitted or top-dose-only effect, or another doubt; inactive = no such curve, though single readings can be large; an effect the other way counts as inactive or inconclusive.

Legend:
[1] = qHTS for differential inhibitors of proliferation of Plasmodium falciparum line 7G8 (AID 1815);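 note: parasite growth measured after three days of incubation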; note: potency is the fitted concentration of half-maximal effect
[2] = qHTS for differential inhibitors of proliferation of Plasmodium falciparum line Dd2 (AID 1882); details: Potency: Plasmodium falciparum Dd2 proliferation inhibition; note: nearly all actives have a fitted effect of over 65% in size; note: potency is the fitted concentration of half-maximal effect
Summary of the method: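 SYBR Green DNA fluorescence (ex 485, em 535 nm) after overnight lysis quantifies parasite growth; compound exposure lasted 72 h at 37 C on infected red cells at 2.5% hematocrit, 0.3% parasitemia (final). Artemisinin 0.29 uM and vehicle wells define normalization.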

[3] = qHTS for differential inhibitors of proliferation of Plasmodium falciparum line W2 (AID 1883); details: Potency: Plasmodium falciparum W2 proliferation inhibition;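 note: parasites grown with compound for 72 h before lysis and staining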; note: potency is the fitted concentration of half-maximal effect
[4] = qHTS Assay for Modulators of Human Peripheral Myelin Protein 22 (PMP22) Expression/Activity (AID 1967; active = well fitted curve in the direction sought with a large enough effect in the signal ratio; the % refers to the signal ratio)
Summary of the method: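 Engineered MSC80 cells, Pmp22-promoter green and EF-alpha red luciferase reporters; 24h compound treatment at 37 °C. Concentration-response fits on green, red and ratio signals, each overlap-corrected, with %Activity normalized to untreated wells.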

[5] = target: Ferritin light chain (Equus caballus) (UniProt P02791); test: qHTS Validation Assay for Identification of Novel General Anesthetics (AID 2323); note: series mostly up to about 77 µM
Summary of the method: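 Normalized fluorescence response, scaled between free 1-AMA and 1-AMA/apoferritin complex, fitted to a four-parameter Hill equation for concentration-effect values. Binding mix: 10 uM horse-spleen apoferritin, 50% saturated 1-AMA in PBS; read 380/535 nm after 10 min.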

[6] = target: ATP-dependent DNA helicase Q1 (Homo sapiens) (UniProt P46063); test: qHTS Validation Assay for Inhibitors of RecQ-Like Dna Helicase 1 (RECQ1) (AID 2353)
Summary of the method: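 RECQ1T1 50 nM; forked duplex (20 bp + 30-nt ss tails) 200 nM, ATP 2 mM final; pH 8.0, 2 mM MgCl2, 2.5 ug/ml poly(dI-dC); 15 min compound preincubation; discontinuous kinetic read over 2 h at RT.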

[7] = High Content Imaging Cell-Based qHTS for Inhibitors of the mTORC1 Signaling Pathway in MEF Cells (AID 2667);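 note: Tsc2-/- p53-/- MEFs stably re-expressing wild-type Tsc2 exposed 24 h; series mostly up to about 38 µM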
Summary of the method: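 Read-out is the share of phospho-rpS6-positive cells per well, from Hoechst-normalized Alexa-488 Ser235/236 staining imaged on IN Cell. Cells: WT Tsc2-expressing Tsc2-/-, p53-/- MEFs exposed to compound for 24 hrs.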

[8] = Cytometry Cell-Based qHTS for Inhibitors of the mTORC1 Signaling Pathway in MEF cells (AID 2668);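 note: Tsc2-/- p53-/- mouse embryonic fibroblasts stably re-expressing wild-type Tsc2; percent cells positive for phospho-rpS6 Ser235/236 relative to propidium iodide stain; series mostly up to about 38 µM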
Summary of the method: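 In MEFs grown in DMEM + 10% FBS, a 24 hrs compound exposure preceded imaging of phospho-rpS6 Ser235/236 by laser-scanning cytometry.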

[9] = Validation screen for inhibitors of Lassa infection (AID 463096; calls by dose curve)
[10] = Validation screen for small molecules that induce DNA re-replication in MCF 10A normal breast cells (AID 463097); note: nearly all actives have a fitted effect of over 60% in size
Summary of the method: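 Following 48 hr compound incubation (37 C, 5% CO2), MCF 10A cells receive Hoechst for 40 min at 37 C. Nuclei are then scanned (excitation 405 nm, emission 500-530 nm) for total fluorescence intensity.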

[11] = target: Ubiquitin carboxyl-terminal hydrolase 2 (Homo sapiens) (UniProt O75604); test: qHTS Validation Assay for Inhibitors of Ubiquitin-specific Protease USP2a Using CHOP2 as the Reporter (AID 463106)
Summary of the method: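 Fluorescence read-out at Ex 485nm/Em 531nm after 60min RT, following addition of 25nM Ub-CHOP2 plus 25nM reporter substrate to USP2 core (10nM) pretreated 30min with compound. Data normalized to NEM full inhibition; concentration-response curves fitted.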

[12] = target: DNA polymerase III PolC-type (Bacillus subtilis (strain 168)) (UniProt P13267); test: qHTS Validation Assay for the Inhibitors of DNA Replication in Gram-Positive Bacteria (AID 485295); note: potency is the fitted concentration of half-maximal effect
Summary of the method: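 Inhibition of DNA synthesis by the reconstituted PolC holoenzyme, monitored through PicoGreen staining of dsDNA formed from ssM13Gori, dNTPs and NTPs, with compound preincubation and room-temperature reaction.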

[13] = qHTS Validation Assay to Find Inhibitors of Chronic Active B-Cell Receptor Signaling (AID 485345; active = well fitted curve in the direction sought with a large enough effect in the main read-out, with a control signal flat, not every such curve was filed as active)
Summary of the method: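 TMD8 ABC-DLBCL cells stably carrying doxycycline-inducible IkappaBalpha–green luciferase fusion plus unfused red luciferase; compounds 46 uM to 3 nM, 4 h at 37C with doxycycline. Corrected green/red luminescence ratio normalized to 10 uM MG-132 and basal cell wells; curves fitted.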

[14] = target: Endonuclease 4 (Escherichia coli (strain K12)) (UniProt P0A6C1); test: Counterscreen for APE1 Inhibitors: qHTS Validation Assay for Inhibitors of Endonuclease IV (AID 1708)
Summary of the method: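 Conditions: 2 nM enzyme, 50 nM TAMRA/BHQ-2 substrate, pH 7.5 Tris buffer with 2 mM MgCl2, RT. Compound preincubation 15 min; readout three fluorescence reads 60 s apart, third-minus-first.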

[15] = qHTS for differential inhibitors of proliferation of Plasmodium falciparum line GB4 (AID 1816); details: Potency: Plasmodium falciparum GB4 proliferation inhibition;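 note: parasite growth measured after 72 h incubation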; note: potency is the fitted concentration of half-maximal effect
[16] = qHTS for differential inhibitors of proliferation of Plasmodium falciparum line 3D7 (AID 1876); note: potency is the fitted concentration of half-maximal effect
[17] = qHTS for differential inhibitors of proliferation of Plasmodium falciparum line D10 (AID 1877);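 note: parasites grown with compound for 72 h before DNA staining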; note: potency is the fitted concentration of half-maximal effect
[18] = qHTS for differential inhibitors of proliferation of Plasmodium falciparum line HB3 (AID 1886); details: Potency: Plasmodium falciparum HB3 proliferation inhibition;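 note: parasites grown with compound for 72 h before SYBR Green readout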; note: potency is the fitted concentration of half-maximal effect
[19] = qHTS Assay for Identification of Small Molecule Inducers of Hypoxia Response (AID 2120; active = well fitted curve in the direction sought with a large enough effect in the signal ratio, with a control signal flat, not every such curve was filed as active; the % refers to the signal ratio)
Summary of the method: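 Reporter induction read as the CCF4 blue/green (460nm/530nm) emission ratio after 2.5 h dye loading at room temperature. ME-180 HRE-beta-lactamase cells received titrated compounds for 17 h at 37 degrees Celsius; AC50 values derived.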

[20] = target: RecQ-like DNA helicase BLM (Homo sapiens) (UniProt P54132); test: qHTS Validation Assay for Inhibitors of Bloom's syndrome helicase (BLM) (AID 2364); note: potency is the fitted concentration of half-maximal effect
Summary of the method: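 50 nM BLM preincubated 15 min at room temperature with compound in pH 8.0 Tris buffer containing 2.5 ug/ml poly(dI-dC); started with 200 nM TAMRA/BHQ-2 forked duplex and 2 mM ATP (final). Unwinding read as TAMRA fluorescence increase, two reads 2 h apart.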

Ferritin light chain (Equus caballus), sequence (P02791 2-175 limits assumed): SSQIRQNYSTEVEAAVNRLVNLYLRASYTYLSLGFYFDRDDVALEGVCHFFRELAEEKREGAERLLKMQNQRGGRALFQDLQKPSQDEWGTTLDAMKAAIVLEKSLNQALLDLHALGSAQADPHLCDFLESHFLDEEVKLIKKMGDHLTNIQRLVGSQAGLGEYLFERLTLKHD
RecQ-like DNA helicase BLM (Homo sapiens), sequence (P54132 whole entry, looked up): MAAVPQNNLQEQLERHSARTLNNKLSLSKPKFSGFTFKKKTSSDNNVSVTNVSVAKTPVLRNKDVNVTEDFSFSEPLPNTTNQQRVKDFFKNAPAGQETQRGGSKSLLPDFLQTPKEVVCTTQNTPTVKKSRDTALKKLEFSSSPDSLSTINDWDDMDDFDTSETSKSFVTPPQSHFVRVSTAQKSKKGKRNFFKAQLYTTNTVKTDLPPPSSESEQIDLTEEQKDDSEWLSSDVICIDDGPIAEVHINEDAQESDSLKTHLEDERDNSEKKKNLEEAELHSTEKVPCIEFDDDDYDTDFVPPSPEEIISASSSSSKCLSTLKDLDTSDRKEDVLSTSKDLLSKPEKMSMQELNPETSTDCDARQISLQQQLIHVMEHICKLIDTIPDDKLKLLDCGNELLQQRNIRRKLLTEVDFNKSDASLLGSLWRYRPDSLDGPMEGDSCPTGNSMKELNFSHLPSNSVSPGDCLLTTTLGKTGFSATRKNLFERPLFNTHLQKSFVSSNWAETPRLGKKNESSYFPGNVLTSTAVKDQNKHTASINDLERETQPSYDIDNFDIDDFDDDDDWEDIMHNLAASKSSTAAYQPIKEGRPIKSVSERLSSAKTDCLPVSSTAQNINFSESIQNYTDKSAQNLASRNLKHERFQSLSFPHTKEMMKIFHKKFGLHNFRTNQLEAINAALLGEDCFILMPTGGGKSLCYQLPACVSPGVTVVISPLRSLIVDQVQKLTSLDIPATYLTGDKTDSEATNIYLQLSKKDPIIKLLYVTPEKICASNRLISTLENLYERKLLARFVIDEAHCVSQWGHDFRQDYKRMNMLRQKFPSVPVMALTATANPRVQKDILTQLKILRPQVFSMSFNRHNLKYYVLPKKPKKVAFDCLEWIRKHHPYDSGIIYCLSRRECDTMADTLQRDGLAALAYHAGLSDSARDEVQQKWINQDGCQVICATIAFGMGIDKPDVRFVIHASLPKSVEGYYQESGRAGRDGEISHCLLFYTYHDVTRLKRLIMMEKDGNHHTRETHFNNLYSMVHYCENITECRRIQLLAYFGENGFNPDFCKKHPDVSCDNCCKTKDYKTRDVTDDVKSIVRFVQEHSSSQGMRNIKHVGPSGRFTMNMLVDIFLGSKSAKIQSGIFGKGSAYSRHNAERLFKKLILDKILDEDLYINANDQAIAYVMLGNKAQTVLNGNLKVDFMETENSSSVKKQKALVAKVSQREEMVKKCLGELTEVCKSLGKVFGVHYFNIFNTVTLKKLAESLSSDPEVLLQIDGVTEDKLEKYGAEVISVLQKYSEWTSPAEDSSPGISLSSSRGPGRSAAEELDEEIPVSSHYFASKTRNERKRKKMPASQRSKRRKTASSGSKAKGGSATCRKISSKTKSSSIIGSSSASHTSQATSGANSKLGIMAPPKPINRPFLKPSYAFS
DNA polymerase III PolC-type (Bacillus subtilis (strain 168)), sequence (P13267 whole entry, looked up): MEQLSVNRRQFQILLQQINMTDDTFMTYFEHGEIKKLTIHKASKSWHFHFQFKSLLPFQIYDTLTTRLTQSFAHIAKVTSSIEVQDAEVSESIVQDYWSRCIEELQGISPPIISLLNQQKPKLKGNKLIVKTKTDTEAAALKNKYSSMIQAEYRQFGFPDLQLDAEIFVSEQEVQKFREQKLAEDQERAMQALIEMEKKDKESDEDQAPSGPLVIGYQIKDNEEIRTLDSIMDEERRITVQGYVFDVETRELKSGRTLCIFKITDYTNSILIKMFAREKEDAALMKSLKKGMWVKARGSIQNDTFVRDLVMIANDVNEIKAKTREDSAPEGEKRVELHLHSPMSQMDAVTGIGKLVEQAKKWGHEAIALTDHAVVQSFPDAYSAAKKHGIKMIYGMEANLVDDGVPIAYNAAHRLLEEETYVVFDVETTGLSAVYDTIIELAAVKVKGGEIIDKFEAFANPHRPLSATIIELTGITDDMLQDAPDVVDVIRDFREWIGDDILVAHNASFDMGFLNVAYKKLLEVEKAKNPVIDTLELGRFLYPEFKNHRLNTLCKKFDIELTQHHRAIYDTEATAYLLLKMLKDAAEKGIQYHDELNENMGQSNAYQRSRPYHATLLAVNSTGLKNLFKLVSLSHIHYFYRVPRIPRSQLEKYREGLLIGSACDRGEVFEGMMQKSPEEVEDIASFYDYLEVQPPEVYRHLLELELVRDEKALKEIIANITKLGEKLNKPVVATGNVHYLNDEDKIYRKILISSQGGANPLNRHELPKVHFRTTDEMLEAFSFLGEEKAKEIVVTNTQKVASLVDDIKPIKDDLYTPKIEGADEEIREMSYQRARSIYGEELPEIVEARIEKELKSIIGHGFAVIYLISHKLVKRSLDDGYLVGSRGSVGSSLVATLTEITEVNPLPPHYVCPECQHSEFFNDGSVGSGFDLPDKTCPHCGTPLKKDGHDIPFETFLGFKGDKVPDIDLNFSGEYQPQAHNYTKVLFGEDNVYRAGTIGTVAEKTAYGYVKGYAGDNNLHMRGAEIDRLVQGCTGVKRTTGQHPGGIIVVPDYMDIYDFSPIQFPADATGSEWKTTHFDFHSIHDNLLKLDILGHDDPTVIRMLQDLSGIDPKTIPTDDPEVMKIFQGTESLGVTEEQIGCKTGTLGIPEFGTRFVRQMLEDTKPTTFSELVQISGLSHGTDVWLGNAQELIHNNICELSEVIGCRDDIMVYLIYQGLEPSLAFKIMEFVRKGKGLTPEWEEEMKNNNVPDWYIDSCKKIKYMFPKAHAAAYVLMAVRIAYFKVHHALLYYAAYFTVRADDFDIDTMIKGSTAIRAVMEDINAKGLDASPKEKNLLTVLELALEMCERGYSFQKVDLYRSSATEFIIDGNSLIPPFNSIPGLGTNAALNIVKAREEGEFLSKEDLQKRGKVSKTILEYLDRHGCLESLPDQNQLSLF
Ubiquitin carboxyl-terminal hydrolase 2 (Homo sapiens), sequence (O75604 whole entry, looked up): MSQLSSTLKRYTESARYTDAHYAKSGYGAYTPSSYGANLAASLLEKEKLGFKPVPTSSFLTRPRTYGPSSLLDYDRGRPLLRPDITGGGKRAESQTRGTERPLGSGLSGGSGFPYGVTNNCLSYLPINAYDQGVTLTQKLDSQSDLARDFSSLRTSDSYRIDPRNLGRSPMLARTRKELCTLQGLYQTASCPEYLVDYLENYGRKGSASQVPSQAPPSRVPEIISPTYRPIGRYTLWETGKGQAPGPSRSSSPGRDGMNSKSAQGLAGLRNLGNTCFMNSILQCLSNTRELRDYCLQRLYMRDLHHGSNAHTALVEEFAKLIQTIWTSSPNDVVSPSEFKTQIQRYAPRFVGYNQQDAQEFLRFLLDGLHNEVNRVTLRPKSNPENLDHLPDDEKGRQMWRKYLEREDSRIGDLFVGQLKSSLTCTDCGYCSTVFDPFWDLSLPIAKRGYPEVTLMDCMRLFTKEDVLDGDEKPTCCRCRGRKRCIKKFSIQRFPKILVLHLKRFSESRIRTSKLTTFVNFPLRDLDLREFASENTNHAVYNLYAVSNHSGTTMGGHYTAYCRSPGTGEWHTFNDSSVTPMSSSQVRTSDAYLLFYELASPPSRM
ATP-dependent DNA helicase Q1 (Homo sapiens), sequence (P46063 whole entry, looked up): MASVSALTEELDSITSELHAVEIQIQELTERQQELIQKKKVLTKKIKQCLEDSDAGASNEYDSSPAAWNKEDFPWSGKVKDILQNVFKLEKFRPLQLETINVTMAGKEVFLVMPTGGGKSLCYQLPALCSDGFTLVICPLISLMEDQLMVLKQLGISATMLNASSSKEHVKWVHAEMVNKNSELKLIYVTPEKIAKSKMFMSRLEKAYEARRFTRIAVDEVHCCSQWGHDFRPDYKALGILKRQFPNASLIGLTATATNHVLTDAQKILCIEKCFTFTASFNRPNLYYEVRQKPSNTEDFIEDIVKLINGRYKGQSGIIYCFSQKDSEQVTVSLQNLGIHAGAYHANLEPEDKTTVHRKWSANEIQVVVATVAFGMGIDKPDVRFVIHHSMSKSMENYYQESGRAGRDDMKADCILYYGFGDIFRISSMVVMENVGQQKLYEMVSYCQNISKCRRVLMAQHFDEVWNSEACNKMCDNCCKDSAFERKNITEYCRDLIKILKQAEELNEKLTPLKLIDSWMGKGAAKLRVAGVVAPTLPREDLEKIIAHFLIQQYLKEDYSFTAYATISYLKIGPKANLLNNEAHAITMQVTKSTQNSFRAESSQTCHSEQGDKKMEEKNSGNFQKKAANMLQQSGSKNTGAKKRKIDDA

SMILES	Potency [1]	Potency [2]	Potency [3]	outcome [4]	outcome [5]	outcome [6]	Potency [7]	Potency [8]	Potency [9]	Potency [10]	Potency [11]	Potency [12]	outcome [13]	outcome [14]	Potency [15]	Potency [16]	Potency [17]	Potency [18]	outcome [19]	Potency [20]
O=C1NCN(c2ccccc2)C12CCN(CC1COc3ccccc3O1)CC2 (stereo not given)	8.91 µM (active)	inactive	10 µM (active)	inactive	inactive	inactive	inactive	inactive	inactive	inactive	inactive	inactive	inactive							
Clc1cccc(N2CCNCC2)c1			6.31 µM (active)		inactive	inactive			inactive	inactive				inactive	12.6 µM (active)	inactive	inactive	inactive		
Cc1nc2n(c(=O)c1CCN1CCC(c3noc4cc(F)ccc34)CC1)CCCC2	11.2 µM (active)		10 µM (active)						inactive						11.2 µM (active)	12.6 µM (active)	10 µM (active)			
Cc1cccc(C)c1NC1=NCCCS1	7.94 µM (active)		5.01 µM (active)		inactive	inactive	inactive	inactive	inactive	inactive	inactive	inactive	inactive	inactive	14.1 µM (active)	inactive	inactive	inactive		
OCCN1CCN(CCCN2c3ccccc3Sc3ccc(C(F)(F)F)cc32)CC1	2.82 µM (active)	10 µM (active)	1.41 µM (active)		inactive										2.51 µM (active)	2.51 µM (active)	10 µM (active)	4.47 µM (active)		
NCC(O)c1ccc(O)cc1 (stereo not given)	inactive	inactive	inactive		inactive	inactive	inactive	inactive	inactive	inactive	inactive	inactive	inactive	inactive	inactive	inactive	inactive	inactive	inactive	inactive
NN=C(N)N	inactive	inactive	inactive		inactive	inactive	inactive	inactive	inactive	inactive	inactive	inactive	inactive	inactive	inactive	inactive	inactive	inactive		
c1ccc(C2CC2)c(OCC2=NCCN2)c1			8.91 µM (active)		inactive	inactive	inactive	inactive	inactive	inactive	inactive	inactive	inactive	inactive	12.6 µM (active)	inactive	inactive	inactive		inactive
O=c1[nH]c2ccccc2n1CCCN1CCC(n2c(=O)[nH]c3cc(Cl)ccc32)CC1		8.91 µM (active)	4.47 µM (active)		inactive	inactive	inactive		inactive		inactive	inactive		inactive	12.6 µM (active)		14.1 µM (active)			inactive
CCC1(C2=NCCN2)Cc2ccccc2O1 (stereo not given)		8.91 µM (active)	3.98 µM (active)		inactive	inactive	inactive	inactive	inactive	inactive	inactive	inactive	inactive	inactive	12.6 µM (active)	inactive	inactive	inactive		inactive
CC(CCc1ccccc1)NC(C)C(O)c1ccc(O)cc1 (stereo not given)	7.94 µM (active)	5.01 µM (active)	2.51 µM (active)		inactive	inactive	inactive	inactive	inactive	inactive	inactive	inactive	inactive		3.16 µM (active)		inactive			
O=c1c(O)c(-c2ccc(O)c(O)c2)oc2cc(O)cc(O)c12	3.55 µM (active)	8.91 µM (active)	4.47 µM (active)						inactive			10.6 µM (active)			2.51 µM (active)	3.55 µM (active)	7.08 µM (active)	2.82 µM (active)		28.2 µM (active)
N#CC(C#N)=Cc1ccc(O)c(O)c1		inactive	12.6 µM (active)		inactive	inactive	inactive	inactive	inactive	inactive	inactive	inactive	inactive	inactive	14.1 µM (active)					
CCCN1CCC[C@@H]2Cc3nc(N)ncc3C[C@H]21	inactive	inactive	inactive		inactive	inactive	inactive	inactive	inactive	inactive	inactive	inactive	inactive	inactive	inactive	inactive	inactive	inactive		inactive
COc1ccccc1N1CCNCC1	inactive	inactive		inactive	inactive	inactive	inactive	inactive	inactive	inactive	inactive	inactive	inactive	inactive		inactive		inactive		inactive
Cc1ccc(S(=O)(=O)N[C@@H](CCCCN)C(=O)CCl)cc1	inactive	inactive			inactive	inactive	inactive	inactive	inactive	inactive	inactive	inactive		inactive	inactive		inactive	inactive		inactive
